From PubChem
RGS4-Gao reg = modulates binding of RGS4 to human Galphao. Multiplexed bead flow cytometry; actives lie on both sides. 220,000 compounds, 0.33% hits. P09471. AID 1415. binding response (% of control), % at 10 µM; in the data active means binding response below about 49% or above about 150%; inactive means in between;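 further: fluorescent Galphao activated with aluminum fluoride binding bead-coupled RGS4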
Avidin bead fluor = compound fluoresces at 488/530 nm on avidin beads | compound fluorescence 488/530 nm, flow cytometry; active compounds read high | fluorescence (KMESF) at 10 µM | 220,000 compounds, 0.38% hits | AID 1775; in the data active means fluorescence above about 47
RGS16-Gao HTS = regulators of human RGS16-Galphao interaction. O15492+P09471. bead-based flow cytometry RGS16-Galphao binding, fluorescence; actives lie on both sides. binding response (% of control), % at 10 µM. 220,000 compounds, 0.38% hits. AID 1441; call rule not given here;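 further: Galphao activated by GDP with aluminum fluoride before binding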
Target sequence (O15492 whole entry, looked up): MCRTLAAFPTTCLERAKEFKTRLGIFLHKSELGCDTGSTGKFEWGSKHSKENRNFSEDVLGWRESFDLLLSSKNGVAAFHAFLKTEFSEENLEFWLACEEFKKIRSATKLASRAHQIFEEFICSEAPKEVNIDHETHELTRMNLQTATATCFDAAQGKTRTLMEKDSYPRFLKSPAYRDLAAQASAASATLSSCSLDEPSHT
Target sequence (P09471 whole entry, looked up): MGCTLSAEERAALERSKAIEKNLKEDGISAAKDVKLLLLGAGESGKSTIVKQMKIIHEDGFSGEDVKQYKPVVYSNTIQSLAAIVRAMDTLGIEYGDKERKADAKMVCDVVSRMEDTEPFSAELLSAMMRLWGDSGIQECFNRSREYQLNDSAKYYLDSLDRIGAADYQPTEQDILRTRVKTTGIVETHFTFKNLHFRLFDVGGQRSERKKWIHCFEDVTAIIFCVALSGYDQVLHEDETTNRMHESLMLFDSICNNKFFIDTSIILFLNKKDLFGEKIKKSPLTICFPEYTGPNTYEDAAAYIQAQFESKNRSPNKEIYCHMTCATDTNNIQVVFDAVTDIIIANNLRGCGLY
GSH bead fluor = compound fluoresces at 488/530 nm on GSH beads | 190,000 compounds, 0.25% hits | GSH beads flow cytometry, compound fluorescence 488/530 nm; active compounds read high | fluorescence (KMESF) at 10 µM; in the data active means fluorescence above about 89;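 further: glutathione beads carrying GST-tagged Bcl family fusion proteins plus one bare bead set; values are compound well signal with DMSO vehicle wells as background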
RGS8-Gao reg = regulators of human RGS8-Galphao interaction; P09471; response (percent of control binding), % at 10 µM; 220,000 compounds, 0.34% hits; multiplexed bead flow cytometry, RGS8-Galphao binding; actives lie on both sides; in the data active means response below about 60% or above about 140%; inactive means in between;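 further: Galphao activated as the GDP aluminium fluoride complex binding bead-coupled RGS8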
RGS7-Gao reg = regulators of human RGS7-Galphao interaction. Multiplexed bead flow cytometry, RGS7-Galphao binding; actives lie on both sides. AID 1439. P09471. binding response (% of control), % at 10 µM. 220,000 compounds, 0.35% hits; in the data active means binding response below about 49% or above about 150%; inconclusive means no clear call, values can overlap the other calls; inactive means in between;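 further: fluorescent Galphao held in activated GDP-AlF4 state binding bead-coupled RGS7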
Numbers without * were called inactive; ? = inconclusive; nt = no result shown. A selection: hits, their analogues and other compounds. The true share with any hit is near 1.2%.

SMILES	RGS4-Gao reg	Avidin bead fluor	RGS16-Gao HTS	GSH bead fluor	RGS8-Gao reg	RGS7-Gao reg
C=CCn1c(CCNC(=O)c2ccccc2F)nnc1SCc1nc2ccccc2c(=O)[nH]1	100.1	13	99.2	35	98.1	99.7
O=C(CSC1=NCCS1)N1CCOCC1	101.1	8	107.0	249*	103.2	100.1
CC(Oc1ccc(Cl)cc1Cl)c1nc(-c2ccc(NC(=O)c3ccccn3)cc2)no1 (stereo unspecified)	104.1	7	98.7	108*	102.1	104.0
Cc1nc2cc(NC(=O)N3CC4(C)CC3CC(C)(C)C4)ccc2n1C (stereo unspecified)	99.2	48*	97.5	19	98.2	105.2
S=C(Nc1ccc2nc(-c3ccccn3)c(-c3ccccn3)nc2c1)N1CCCCC1	100.1	9	100.9	14	99.7	98.8
Cc1ccc(C)c(/C(O)=C2\C(=O)C(=O)N(Cc3cccnc3)C2c2cccnc2)c1 (stereo unspecified)	95.5	49*	96.7	18	97.3	105.0
CCN(CC)c1ccc(CNCc2cccs2)cc1	92.7	8	95.0	14	97.9	?
Cc1ccc(S(=O)(=O)Nc2ccccc2C=Nc2cccc(C)c2C)cc1	93.2	6	105.6	11	100.1	93.2
CCN(CC)CCCNC(=O)CSc1nc2c(c(C(F)(F)F)n1)CCc1ccccc1-2	108.8	64*	101.1	28	98.4	?
CCOC(=O)C1=C(Cc2ccc(C)cc2)C(=O)c2ccccc2C1=O	87.2	3	58.3	226*	69.3	78.7
CSc1cccc(NC(=O)/C=C/c2cccc(Cl)c2)c1	102.2	3	92.8	11	98.2	102.4
CC(=O)N1CCC(C(=O)Nc2ccccc2)(N(Cc2ccccc2)C(=O)c2cccnc2)CC1	102.3	8	106.1	267*	103.6	100.0
CC1(C)Cc2c(C#N)c(SCC(=O)c3ccccc3)nc(N3CCOCC3)c2CS1	103.8	49*	102.3	23	102.0	127.0
O=C1COc2ccc(C(=O)COC(=O)Cn3cnc4ccccc43)cc2N1	103.7	7	106.7	272*	103.9	107.2
Cc1ccc(C(O)P(=O)(OC2CCCCC2)OC2CCCCC2)cc1 (stereo unspecified)	93.8	56*	128.9	38	104.3	107.5
CCN(CC)S(=O)(=O)c1ccc(OC)c(NC(=O)CSc2cc(Cl)ccc2Cl)c1	99.4	12	107.7	4	101.8	96.0
S=C1Cc2ccccc2N1	99.5	8	97.3	nt	93.3	?
COc1ccc(-n2c(CNC(=O)COc3ccc(Cl)cc3Cl)n[nH]c2=S)cc1	96.2	11	101.4	10	98.8	98.7
COc1cccc(NC(=O)Nc2nnc(-c3ccccc3SCc3ccccc3)s2)c1	104.7	7	105.6	9	105.3	101.4
C/C(=N\NC(=O)CSc1nc2ccccc2s1)c1ccco1	120.5	29	114.7	408*	99.2	111.5
O=C(CCCOc1ccccc1)NC(=S)Nc1ccccc1	99.3	8	97.6	17	99.1	95.4
COc1cc(OC)cc(N2C(=O)CSCC2=O)c1	98.9	8	98.3	nt	100.0	?
Cc1ccc(NC(=O)Cn2cccc2C2=NC(c3ccccc3)CO2)cc1C (stereo unspecified)	101.2	14	114.4	21	104.9	96.4
CCN(CC)c1ccc(NC(=O)c2ccco2)c(C)c1	99.0	8	90.3	19	96.3	99.8
CC(C)(CN1CCN(Cc2ccccc2)CC1)NS(=O)(=O)c1ccc(Cl)cc1	107.6	6	101.8	nt	102.7	?
O=C(O)c1ccc2c(c1)C(=O)N(N1C(=O)c3ccccc3C1=O)C2=O	101.4	24	116.4	111*	98.9	105.8
CC(=O)Cc1nsc(NC(=O)c2ccc(-c3cccc(C(F)(F)F)c3)o2)n1	109.9	53*	130.1	38	108.0	115.0
COc1cc(/C=N\Nc2ccc([N+](=O)[O-])cc2)ccc1OCC(=O)Nc1ccc(C)c(C)c1	92.3	61*	103.4	13	100.2	95.1
COc1ccc(NC(=O)C2=C(C)Nc3nc(CCCO)nn3C2c2ccc(OC)c(OC)c2)cc1 (stereo unspecified)	96.0	10	101.3	20	100.0	?
